Laboratory results reported in PubChem BioAssay (NCI).
Compounds without any hit were thinned out: in the full panel of roughly 83,000, 20% have a hit.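 Plates (96-well) were seeded with cells, treated with compound at one concentration, and incubated for 48 hours before percent growth was determined.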 Activity calls are given as the source filed them. Rule for the calls: active = growth percent below 10; inactive = the rest.

How the values were obtained:
Assay in all cases: NCI-60 one-dose screen, 48 h (100 = growth as untreated, 0 = no growth, -100 = all killed)
Details in all cases: 10 µM unless noted
SK-MEL-2 melanoma = test system: SK-MEL-2 melanoma
EKVX NSCLC = test system: EKVX NSCLC
SN12C renal = test system: SN12C renal
UO-31 renal = test system: UO-31 renal
TK-10 renal = test system: TK-10 renal
ACHN renal = test system: ACHN renal
CAKI-1 renal = test system: CAKI-1 renal
A498 renal = test system: A498 renal
CCRF-CEM leukemia = test system: CCRF-CEM leukemia
MOLT-4 leukemia = test system: MOLT-4 leukemia
SR leukemia = test system: SR leukemia
OVCAR-8 ovarian = test system: OVCAR-8 ovarian
OVCAR-5 ovarian = test system: OVCAR-5 ovarian
OVCAR-4 ovarian = test system: OVCAR-4 ovarian
SK-OV-3 ovarian = test system: SK-OV-3 ovarian
IGROV1 ovarian = test system: IGROV1 ovarian
OVCAR-3 ovarian = test system: OVCAR-3 ovarian
HS 578T breast = test system: HS 578T breast
NCI/ADR-RES ovarian = test system: NCI/ADR-RES ovarian

Measured: growth

COc1cc2cc(Oc3ccc(NC(=O)Nc4cccc(C(F)(F)F)c4)cc3)c(C)nc2cc1OCCN1CCOCC1
inactive: SK-MEL-2 melanoma 78.6% | EKVX NSCLC 25.4% | SN12C renal 47.7% | UO-31 renal 51.8% | TK-10 renal 66.3% | ACHN renal 21.4% | CAKI-1 renal 56.2% | A498 renal 64.2% | CCRF-CEM leukemia 23.9% | OVCAR-8 ovarian 25.1% | OVCAR-5 ovarian 109% | OVCAR-4 ovarian 20.1% | SK-OV-3 ovarian 92% | IGROV1 ovarian 57.7% | OVCAR-3 ovarian 28.6% | HS 578T breast 86% | NCI/ADR-RES ovarian 45.3%
active: MOLT-4 leukemia 6.76% | SR leukemia 9.31%

CCn1cnc2c1c(=O)[nH]c(=O)n2CC1CCC(CNS(=O)(=O)c2ccc(OC3CCOCC3)c(F)c2)CC1 (centres undefined)
inactive: SK-MEL-2 melanoma 74.8% | EKVX NSCLC 68.1% | SN12C renal 62.9% | UO-31 renal 55.2% | TK-10 renal 33.7% | ACHN renal 72.2% | CAKI-1 renal 46.2% | A498 renal 67.1% | CCRF-CEM leukemia 52.6% | MOLT-4 leukemia 63% | SR leukemia 49.6% | OVCAR-8 ovarian 60.5% | OVCAR-5 ovarian 64.1% | OVCAR-4 ovarian 42% | SK-OV-3 ovarian 31.9% | IGROV1 ovarian 62.6% | OVCAR-3 ovarian 60.5% | HS 578T breast 15.9% | NCI/ADR-RES ovarian 95.8%

Oc1ccc(C#CCOc2ccccc2)cc1CNCCN(Cc1ccccn1)Cc1ccccn1
inactive: SK-MEL-2 melanoma 61.2% | EKVX NSCLC 16% | SN12C renal 13.9% | TK-10 renal 26.2% | CAKI-1 renal 28.4% | OVCAR-8 ovarian 15.2% | OVCAR-5 ovarian 27.2% | OVCAR-4 ovarian 11.3% | SK-OV-3 ovarian 18% | IGROV1 ovarian 13.4% | OVCAR-3 ovarian 12.1% | HS 578T breast 35.5%
active: UO-31 renal -2.48% | ACHN renal 9.66% | A498 renal -21.8% | CCRF-CEM leukemia 6.83% | MOLT-4 leukemia 1.72% | SR leukemia -4.08% | NCI/ADR-RES ovarian 0.625%

CCOC(=O)Nc1ccc(-c2nc(-c3cccc(OCCN4CCOCC4)c3)c(-c3ccnc(Br)c3)[nH]2)cc1
active: MOLT-4 leukemia 7.57% | SR leukemia -12.9% | HS 578T breast -16.4%
inactive: SK-MEL-2 melanoma 40.2% | EKVX NSCLC 61.1% | SN12C renal 59.9% | UO-31 renal 21.5% | TK-10 renal 87.4% | ACHN renal 43.9% | CAKI-1 renal 51.3% | A498 renal 49.9% | CCRF-CEM leukemia 26.4% | OVCAR-8 ovarian 43.8% | OVCAR-5 ovarian 66.9% | OVCAR-4 ovarian 52.7% | SK-OV-3 ovarian 80.8% | IGROV1 ovarian 63.6% | OVCAR-3 ovarian 48.6% | NCI/ADR-RES ovarian 60.7%

O=[N+]([O-])c1ccc(Oc2nc(Nc3ccc(O[C@H]4CO[C@H]5[C@@H]4OC[C@@H]5O)c(Cl)c3)ncc2F)c(Cl)c1
inactive: SK-MEL-2 melanoma 21.7% | EKVX NSCLC 43.8% | SN12C renal 15.9% | TK-10 renal 44.5% | ACHN renal 19.3% | CCRF-CEM leukemia 25.1% | SR leukemia 10.5% | OVCAR-8 ovarian 32.5% | OVCAR-5 ovarian 43.2% | OVCAR-4 ovarian 34.4% | OVCAR-3 ovarian 31.1% | NCI/ADR-RES ovarian 81.3%
active: UO-31 renal -9.77% | CAKI-1 renal 7.81% | A498 renal -2.07% | MOLT-4 leukemia -3.69% | SK-OV-3 ovarian 9.64% | IGROV1 ovarian -13% | HS 578T breast -2.68%

Cc1nn(-c2ccccc2)c(-n2ccnc2)c1/C=N/Nc1nc(-c2ccc(Cl)c(Cl)c2)cs1
active: TK-10 renal 2.74% | OVCAR-4 ovarian -22.1% | OVCAR-3 ovarian -69.4% | NCI/ADR-RES ovarian -9.8%
inactive: SK-MEL-2 melanoma 83.7% | EKVX NSCLC 30.8% | SN12C renal 31.3% | UO-31 renal 49.6% | ACHN renal 39.9% | CAKI-1 renal 24.9% | A498 renal 43.5% | CCRF-CEM leukemia 26.1% | MOLT-4 leukemia 32.3% | SR leukemia 41.2% | OVCAR-8 ovarian 20% | OVCAR-5 ovarian 71.8% | SK-OV-3 ovarian 89.5% | IGROV1 ovarian 60.9% | HS 578T breast 42%

O=c1c2cc(F)ccc2sc2c(NCCO)nc3ccccc3c12
inactive: SK-MEL-2 melanoma 102% | EKVX NSCLC 83.3% | SN12C renal 98.4% | UO-31 renal 77.8% | TK-10 renal 114% | ACHN renal 103% | CAKI-1 renal 90.8% | A498 renal 80.6% | CCRF-CEM leukemia 105% | MOLT-4 leukemia 104% | SR leukemia 88.9% | OVCAR-8 ovarian 97.1% | OVCAR-5 ovarian 108% | OVCAR-4 ovarian 111% | SK-OV-3 ovarian 109% | IGROV1 ovarian 104% | OVCAR-3 ovarian 121% | HS 578T breast 110% | NCI/ADR-RES ovarian 103%

O=C(Nc1ccc(I)cc1F)c1cc(I)ccc1O
active: SK-MEL-2 melanoma -19.3% | EKVX NSCLC 6.21% | SN12C renal -10.4% | UO-31 renal -9.71% | ACHN renal -5.98% | CAKI-1 renal 3.29% | A498 renal -49.1% | MOLT-4 leukemia -10% | SR leukemia 3.39% | OVCAR-3 ovarian 4.35% | HS 578T breast 3.07% | NCI/ADR-RES ovarian 5.58%
inactive: TK-10 renal 14.7% | CCRF-CEM leukemia 15.3% | OVCAR-8 ovarian 12.7% | OVCAR-5 ovarian 21.6% | OVCAR-4 ovarian 22.3% | SK-OV-3 ovarian 13.9% | IGROV1 ovarian 18.4%

COc1cc(Nc2cn[nH]c2-c2ccc(Cl)cc2)cc(OC)c1OC
active: NCI/ADR-RES ovarian -26%
inactive: SK-MEL-2 melanoma 32.4% | EKVX NSCLC 62.7% | SN12C renal 52.5% | UO-31 renal 32.3% | TK-10 renal 67% | ACHN renal 71.1% | CAKI-1 renal 59.9% | A498 renal 43.3% | CCRF-CEM leukemia 24.3% | MOLT-4 leukemia 19.7% | SR leukemia 10.1% | OVCAR-8 ovarian 70.2% | OVCAR-5 ovarian 54.6% | OVCAR-4 ovarian 61.5% | SK-OV-3 ovarian 30.9% | IGROV1 ovarian 39.8% | OVCAR-3 ovarian 32.1% | HS 578T breast 44.1%

O=c1c2cccc(F)c2sc2c(NCCCNCCO)nc3ccccc3c12
inactive: SK-MEL-2 melanoma 89.8% | EKVX NSCLC 55.4% | SN12C renal 43.5% | UO-31 renal 19% | TK-10 renal 48.6% | ACHN renal 15.3% | A498 renal 40.9% | CCRF-CEM leukemia 22.7% | OVCAR-8 ovarian 32% | OVCAR-5 ovarian 61.8% | OVCAR-4 ovarian 34.9% | SK-OV-3 ovarian 56.2% | IGROV1 ovarian 24.2% | OVCAR-3 ovarian 30.1% | HS 578T breast 37.8% | NCI/ADR-RES ovarian 31.5%
active: CAKI-1 renal 3.45% | MOLT-4 leukemia -6.18% | SR leukemia -16.6%

CC1CN(C2CCCCC2)C(=S)N(c2ccccc2)C1=O (centres undefined)
inactive: SK-MEL-2 melanoma 122% | EKVX NSCLC 101% | SN12C renal 111% | UO-31 renal 97.7% | TK-10 renal 116% | ACHN renal 110% | CAKI-1 renal 97.9% | A498 renal 95.4% | CCRF-CEM leukemia 93.8% | MOLT-4 leukemia 70.4% | SR leukemia 98.7% | OVCAR-8 ovarian 118% | OVCAR-5 ovarian 104% | OVCAR-4 ovarian 97.2% | SK-OV-3 ovarian 116% | IGROV1 ovarian 105% | OVCAR-3 ovarian 112% | HS 578T breast 109% | NCI/ADR-RES ovarian 102%

NCCOc1ncccc1/C=C1\C2C=CC=CC2C2C=CC(F)=CC12 (centres undefined)
active: SN12C renal -3.7% | UO-31 renal -0.645% | ACHN renal -34% | CCRF-CEM leukemia 3.62% | MOLT-4 leukemia 0.118% | SR leukemia 0.916%
inactive: SK-MEL-2 melanoma 113% | EKVX NSCLC 43.9% | TK-10 renal 41.7% | CAKI-1 renal 25% | A498 renal 17.2% | OVCAR-8 ovarian 25.7% | OVCAR-5 ovarian 31.3% | OVCAR-4 ovarian 68.3% | SK-OV-3 ovarian 20.1% | IGROV1 ovarian 29.9% | OVCAR-3 ovarian 35% | HS 578T breast 61.5% | NCI/ADR-RES ovarian 27.8%

CN(C)CCNc1nc2ccccc2c2c(=O)c3cc(F)ccc3sc12
active: MOLT-4 leukemia -3.39% | SR leukemia -23.5%
inactive: SK-MEL-2 melanoma 87.3% | EKVX NSCLC 67.7% | SN12C renal 50.8% | UO-31 renal 25.2% | TK-10 renal 55.4% | ACHN renal 21.4% | CAKI-1 renal 14% | A498 renal 17.6% | CCRF-CEM leukemia 24.4% | OVCAR-8 ovarian 40.2% | OVCAR-5 ovarian 76.9% | OVCAR-4 ovarian 29.9% | SK-OV-3 ovarian 77.1% | IGROV1 ovarian 49% | OVCAR-3 ovarian 38.1% | HS 578T breast 47.8% | NCI/ADR-RES ovarian 38.3%

O=c1c2cc(F)cc(Cl)c2sc2c(NCCCNCCO)nc3ccccc3c12
active: SR leukemia -6.83%
inactive: SK-MEL-2 melanoma 107% | EKVX NSCLC 88.2% | SN12C renal 83.4% | UO-31 renal 59.8% | TK-10 renal 100% | ACHN renal 83.8% | CAKI-1 renal 71.2% | A498 renal 56.2% | CCRF-CEM leukemia 15.8% | MOLT-4 leukemia 60.6% | OVCAR-8 ovarian 95.7% | OVCAR-5 ovarian 93.7% | OVCAR-4 ovarian 79.1% | SK-OV-3 ovarian 93.9% | IGROV1 ovarian 79.4% | OVCAR-3 ovarian 96.1% | HS 578T breast 88.1% | NCI/ADR-RES ovarian 89.2%

C/C=C(\C)C(=O)N[C@H]1[C@@H](OC(C)=O)C[C@]2(C)C3CC[C@@]4(C)C(CC[C@@H]4C(C)N(C)C)C3CCC2[C@H]1O (some centres undefined)
inactive: SK-MEL-2 melanoma 97.2% | EKVX NSCLC 62.7% | SN12C renal 75.3% | UO-31 renal 10.5% | TK-10 renal 65.5% | ACHN renal 67.9% | CAKI-1 renal 65.6% | A498 renal 85.8% | CCRF-CEM leukemia 39.7% | MOLT-4 leukemia 65.6% | SR leukemia 51% | OVCAR-8 ovarian 78.6% | OVCAR-5 ovarian 96.7% | OVCAR-4 ovarian 15.3% | SK-OV-3 ovarian 93.6% | IGROV1 ovarian 66.4% | OVCAR-3 ovarian 74.9% | HS 578T breast 88.6% | NCI/ADR-RES ovarian 67.9%

CCOC(=O)c1sc2ncc(-c3ccc(C)cc3)n2c1C
inactive: SK-MEL-2 melanoma 101% | EKVX NSCLC 88.4% | SN12C renal 86.6% | UO-31 renal 78.2% | TK-10 renal 147% | ACHN renal 84% | CAKI-1 renal 88.1% | A498 renal 104% | CCRF-CEM leukemia 89.5% | MOLT-4 leukemia 90.1% | SR leukemia 112% | OVCAR-8 ovarian 94.7% | OVCAR-5 ovarian 95.9% | OVCAR-4 ovarian 95.4% | SK-OV-3 ovarian 81.3% | IGROV1 ovarian 71.3% | OVCAR-3 ovarian 97.2% | HS 578T breast 96.7% | NCI/ADR-RES ovarian 92.9%
